Compounds without any hit were thinned out: in the full panel of roughly 79,000, 15% have a hit. Cut-off read from the data, not from the text of the source: active = growth inhibition above about 70%; inactive = the rest.
Assays:
[1] = NCI Yeast Anticancer Drug Screen. Data for the rad50 strain (AID 155);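 note: 0% = growth of vehicle-only cultures of the same strain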; details: S. cerevisiae rad50 strain growth inhibition; at 50.0 µM; stronger effect = higher value
Method in brief: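 Yeast carrying a defined DNA repair defect were exposed to test compounds, and growth was compared with vehicle-treated controls to give percent inhibition.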

[2] = NCI Yeast Anticancer Drug Screen. Data for the mec2-1 strain (AID 157); details: S. cerevisiae mec2-1 strain, at 50.0 µM, stronger effect = higher value
Method in brief: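 mec2-1 yeast strain, carrying an alteration in DNA damage repair or cell cycle control, was exposed to compounds; growth inhibition was measured relative to vehicle-treated controls.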

[3] = NCI Yeast Anticancer Drug Screen. Data for the sgs1 mgt1 strain (AID 161);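 note: 0% = growth of cultures given vehicle only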; details: S. cerevisiae sgs1 mgt1 strain, at 50.0 µM, stronger effect = higher value
Method in brief: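 Percent growth inhibition was derived by comparing compound-exposed mutant yeast with vehicle-exposed cultures. The strain carries alterations in DNA damage repair.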

[4] = NCI Yeast Anticancer Drug Screen. Data for the cln2 rad14 strain (AID 165);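 note: 0% = growth equal to vehicle treated cultures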; details: S. cerevisiae cln2 rad14 strain, at 50.0 µM, stronger effect = higher value
Method in brief: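 Yeast carrying cln2 and rad14 alterations (cell cycle control and DNA damage repair) were exposed to compounds. Growth inhibition was measured against vehicle-treated controls.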

[5] = NCI Yeast Anticancer Drug Screen. Data for the bub3 strain (AID 167); details: S. cerevisiae bub3 mutant strain, at 50.0 µM, stronger effect = higher value
Method in brief: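 Compounds were applied to a genetically altered yeast strain carrying a cell-cycle control defect. Growth inhibition was scored against vehicle-treated controls.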

[6] = NCI Yeast Anticancer Drug Screen. Data for the mlh1 rad18 strain (AID 175); details: S. cerevisiae mlh1 rad18 strain growth inhibition; at 50.0 µM; stronger effect = higher value
Method in brief: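 Growth inhibition of the yeast strain was measured after compound exposure and expressed relative to vehicle-treated controls. The strain carries defined defects in DNA damage repair.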

Measured: growth inhibition

CCOC(=O)C(C)C(=O)NCc1ccccc1 (stereo not given)
inactive: [1] -4.55% | [2] -4.9% | [3] -6.8% | [4] -43.5% | [5] 9.35% | [6] 11.3%

COc1cc(C=Nc2cc(Cl)c(N=O)c(Cl)c2)ccc1N(CCCCl)CCCCl
inactive: [1] 33.4% | [2] -13% | [3] 40.8% | [4] -15.8% | [5] 2.2% | [6] 12.3%

O=C1CCCc2ccc([N+](=O)[O-])c(O)c21
inactive: [1] 11% | [2] 10.1% | [3] -2.55% | [4] 4.4% | [5] 9.8% | [6] 8.65%

COC(=O)C1=C(C(=O)OC)C2(C3C(SC)=CC(C)(C)CC3S1)N(Cc1ccccc1)CCN2Cc1ccccc1 (stereo not given)
inactive: [1] -7.65% | [2] -5.25% | [3] -9.95% | [4] 9.05% | [5] -8.7% | [6] -27.2%

CCOC(=O)c1c(C)c2c(n1C)CC/C(=C\N1CCN(c3ccccc3)CC1)C2=O
inactive: [1] 0.6% | [2] -1.55% | [3] -19.5% | [4] -14.8% | [5] 2.25% | [6] 18.3%

COc1ccccc1C(=O)c1ccccc1
inactive: [1] -27.4% | [2] -7.3% | [3] -3.4% | [4] -14.9% | [5] -20.1% | [6] -11.2%

NC(CO)C(O)C(O)C(O)CO (stereo not given)
inactive: [1] 6.8% | [2] 4.5% | [3] 3.35% | [4] 6.7% | [5] 2.35% | [6] -0.45%

Cc1cc(=O)c2c(Br)ccc(Br)c2[nH]1
inactive: [1] 3.5% | [2] -16.1% | [3] -1.1% | [4] 3.4% | [5] 7.3% | [6] -13.8%

Cc1c2ccccc2cc2c1ccc1c(Br)cccc12
inactive: [1] 10.1% | [2] -3.45% | [3] 21.3% | [4] 25.8% | [5] 12.1% | [6] 5.8%

O=c1c(O)c(-c2cc(O)c(O)c(O)c2)oc2cc(O)ccc12
inactive: [1] -35.5% | [2] -36.8% | [3] -24.3% | [4] -8.8% | [5] -32.8% | [6] -29.8%

CC(=O)/C(C=Nc1c(C)n(C)n(-c2ccccc2)c1=O)=C(/C)O
inactive: [1] 24.6% | [2] 29% | [3] 28.1% | [4] 9.65% | [5] 24.9% | [6] 28.5%

CO[C@H]1C[C@H]2CC[C@@]1(C)C2(C)C
inactive: [1] 8.85% | [2] 12.6% | [3] 3.7% | [4] -18.9% | [5] 0.4% | [6] -5.55%

NC(=O)OCC1CCCCC1OC(N)=O (stereo not given)
inactive: [1] 26.1% | [2] -17.4% | [3] -14.4% | [4] -92.7% | [5] -2.6% | [6] -10.4%

CC1(C)OC2C(CO)OC(n3ccc(N)nc3=O)C2O1 (stereo not given)
inactive: [1] -33% | [2] -12% | [3] 2.15% | [4] -29.9% | [5] 10.6% | [6] -1.75%

COc1c2cccc(Cl)c2cc2c(Cl)cccc12
inactive: [1] 6.3% | [2] -6.15% | [3] 1.3% | [4] 18.8% | [5] -11.2% | [6] 12.5%

Cc1ccc(S(=O)(=O)CC(=O)CC(=O)C(=O)Nc2ccc(C)cc2C)cc1
inactive: [1] 2.15% | [2] -9.2% | [3] -21.1% | [4] 2% | [5] -8.55% | [6] 12.8%

C[n+]1c(-c2ccc(/C=N/NC(=O)c3cc(O)c(C(=O)N/N=C/c4ccc(-c5cn6ccccc6[n+]5C)cc4)cc3O)cc2)cn2ccccc21
inactive: [1] -31% | [2] -13.5% | [3] -15.7% | [4] -39.5% | [5] -31.9% | [6] -10.5%

NC(=O)/C(=C\c1ccncc1)c1cccc2ccccc12
inactive: [1] -0.55% | [2] -5.1% | [3] -41.1% | [4] -3.35% | [5] -44% | [6] -7.05%

NC(=S)N/N=C\CC(O)(C(F)(F)F)C(F)(F)F
inactive: [1] -16.7% | [2] -19.2% | [3] -7.45% | [4] 0.5% | [5] 7.1% | [6] -2.3%

C[N+]1(C)CCOC(O)(c2ccccc2)C1 (stereo not given)
inactive: [1] -29.6% | [2] -34% | [3] -27.4% | [4] -2.85% | [5] -59.1% | [6] -18.6%

Reference: PubChem BioAssay (NCI)
